# Assay results reported in PubChem BioAssay (NCI).
# The panel holds about 83,000 compounds, 20% with a hit somewhere; the sample as a whole holds those more often.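 Cells were grown in 96-well plates and exposed to the test compound at a single concentration for 48 hours; results are reported as percent growth, with values below 10 considered active.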 Values without a mark were called inactive. Active and inactive are the calls of the source.
# Key:
# Assay in all cases: NCI-60 one-dose screen, 48 h (100 = growth as untreated, 0 = no growth, -100 = all killed)
# Conditions in all cases: 10 µM unless noted
# [1] = system: HCT-15 colon
# [2] = system: HT29 colon
# [3] = system: SNB-75 CNS
# [4] = system: SNB-19 CNS
# [5] = system: U251 CNS
# [6] = system: PC-3 prostate
# [7] = system: SK-MEL-5 melanoma
# [8] = system: UACC-62 melanoma
# [9] = system: LOX IMVI melanoma
# [10] = system: SK-MEL-28 melanoma
# [11] = system: SK-MEL-2 melanoma
# [12] = system: EKVX NSCLC
# [13] = system: SN12C renal
# [14] = system: UO-31 renal
# [15] = system: TK-10 renal
# [16] = system: ACHN renal
# [17] = system: CAKI-1 renal
# [18] = system: CCRF-CEM leukemia
# [19] = system: MOLT-4 leukemia
SMILES,growth [1],growth [2],growth [3] [%],growth [4],growth [5],growth [6],growth [7],growth [8],growth [9],growth [10],growth [11],growth [12],growth [13],growth [14],growth [15],growth [16],growth [17],growth [18],growth [19]
CCOC(=O)Oc1c(OC)cc(C(=O)c2ccc(OC)c(OC(=O)CCl)c2OC)cc1OC,16.6%,35.9%,36.3,22.8%,19%,23%,34.9%,30.6%,43.5%,47.4%,8.91% (active),70%,42.4%,46.6%,39.1%,36%,30.3%,15.9%,29.6%
N#C/C(=C\c1ccc([N+](=O)[O-])s1)c1nc2cc(Cl)ccc2s1,-45.9% (active),33.7%,49.7,12.8%,1.57% (active),-0.522% (active),-94.4% (active),19.5%,-29.2% (active),21.1%,-19.6% (active),7.23% (active),-27.5% (active),-15.8% (active),34.8%,-46.6% (active),43.3%,0.557% (active),8.53% (active)
C=CC(=O)N[C@@H](/C=C/C(=O)OCC)Cc1ccc(-c2cc(Cl)cc(Cl)c2)cc1,15.2%,20.3%,40.3,33.9%,20.2%,16.9%,-88.2% (active),9% (active),36.6%,39.8%,14.1%,20%,3.95% (active),14.2%,6.04% (active),26.7%,35.9%,17.2%,1.95% (active)
O=C1Nc2cc(-c3ccc(NC(=O)C4CC4)cc3)ccc2/C1=C/c1ccc[nH]1,94.7%,101%,94.5,94.7%,84%,104%,98.6%,110%,95.1%,119%,109%,47.6%,97.8%,80.2%,115%,106%,102%,98.7%,94.7%
CC1=C(C(=O)/C=C/c2c[nH]c3ccccc23)C(c2ccccc2)NC(=S)N1 (centres undefined),101%,106%,65.5,91.7%,101%,95.1%,98.3%,83.6%,94.3%,104%,99.2%,85.1%,91.6%,63.9%,135%,93.5%,77.8%,103%,101%
O=C1OC(Cc2ccccc2)C1c1ccccc1 (centres undefined),101%,106%,92.1,99.1%,97.5%,106%,98.9%,94.2%,99.3%,109%,102%,97.5%,97.7%,89%,89.4%,104%,97%,109%,101%
CCCCOc1ccc(/C=N/Nc2cc(C)nc3ccc(Br)cc23)cc1,-66% (active),-19.4% (active),107,50.7%,-53.5% (active),53.3%,84.3%,87.3%,-96.9% (active),59.5%,106%,69.9%,-78.4% (active),-71.1% (active),76.2%,19.9%,71.3%,2.46% (active),-26% (active)
N#Cc1c(NCc2ccccc2I)sc2c1CCCCC2,94.8%,99.8%,84.8,97.7%,90%,98.8%,98.2%,69.5%,91.1%,110%,105%,78.8%,96.9%,79.7%,109%,97.7%,74.8%,94.4%,84.2%
Nc1n[nH]c2cccc(C#Cc3cccc(C(=O)Nc4cc(CN5CCOCC5)cc(C(F)(F)F)c4)c3)c12,31.8%,18%,44.1,66.7%,51%,36.9%,29%,11.7%,7.72% (active),14.6%,4.06% (active),60.6%,39.1%,17.6%,67.7%,27%,48.8%,19.4%,23.8%
Nc1n[nH]c2cccc(C#Cc3cccc(C(=O)Nc4cccc(C(F)(F)F)c4)c3)c12,64.8%,38.8%,77.9,104%,72.8%,72.3%,53.8%,42.7%,38%,53.5%,33.8%,89.7%,67.3%,37.2%,97.5%,54.7%,68.4%,32.1%,39.2%
C[C@H]1[C@H](C)CC[C@]2(C(=O)NCC#CCN3CCN(C)CC3)CC[C@]3(C)C(=CC[C@@H]4[C@@]5(C)Cc6c([nH]c7ccccc67)C(C)(C)[C@@H]5CC[C@]43C)[C@H]12,47%,19.3%,90.1,83.2%,64.3%,69.8%,88.5%,101%,70.9%,82.3%,105%,86.5%,81.2%,67.6%,88.8%,96.3%,91.9%,66.7%,44.6%
C[C@H]1[C@H](C)CC[C@]2(C(=O)Nc3ccc4ncccc4c3)CC[C@]3(C)C(=CC[C@@H]4[C@@]5(C)CCCNC(C)(C)[C@@H]5CC[C@]43C)[C@H]12,-83.7% (active),-88.5% (active),78.2,-59.6% (active),-86.3% (active),-4.73% (active),-18.8% (active),-74.5% (active),-89.7% (active),-67.3% (active),90.5%,76.6%,-86.1% (active),-76.5% (active),102%,-75.1% (active),26.7%,-25.5% (active),-47.9% (active)
CC(=O)c1cc2c(N)c(C(=O)Nc3cccc4ccncc34)sc2nc1C,87.1%,104%,97.7,95.4%,101%,80.7%,64.7%,69.9%,102%,91.1%,78%,91.5%,99.9%,88.2%,99%,102%,93.1%,101%,88.7%
O=S(=O)(NCCNc1nccc(-c2c(-c3cccc(O)c3)nc3occn23)n1)c1ccccc1,103%,38.1%,87.8,94.8%,95.4%,85.3%,33.7%,8.22% (active),53.7%,34.1%,61.3%,109%,72.7%,101%,130%,82.1%,78.3%,80.9%,94.2%
O=C(Nc1ccccc1C(=O)N/N=C(\c1ccccc1)c1ccccn1)c1ccc(F)cc1,32.5%,25.2%,16.2,25.5%,17.8%,36.5%,-7.66% (active),1.28% (active),8.38% (active),33.7%,37.2%,16.8%,26.6%,1.98% (active),49.1%,14.1%,5.29% (active),4.15% (active),12.8%
NC(=NCCCOc1ccc(F)cc1)Nc1ccc(I)cc1,75.3%,38.2%,63.6,78.1%,78.6%,59.1%,38.2%,82.8%,84.4%,88.3%,84.1%,76%,81%,59.2%,73%,73.5%,74.5%,79.3%,40.9%
